Reference: PubChem BioAssay (Tox21)
Results filed as inconclusive are left out. Values without a mark were called inactive. The source made the active and inactive calls. Unless noted, the call rests on the fitted dose curve. Where a SMILES comes first, the peptide text is derived from it. [ ]: non-standard residue; d: D form. pGlu = O=C1CC[C@@H](C(=O)O)N1

Test system: not listed separately
Assay: qHTS assay to identify small molecule antagonists of the sonic hedgehog signaling (Shh) pathway (AID 1259369); further: nearly all actives have a fitted effect of over 45% in size; further: potency means the concentration at half of the fitted maximal effect
Details: NIH/3T3 Gli1-Luc reporter, Shh antagonist, luminescence 24 h; series mostly up to 92.4 µM; activity change, negative = inhibition: at the top concentration
Outline: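 Conditioned medium drives Shh signalling in 3T3Gli1-Luc cells; compounds in DMSO co-applied, 24hr at 37 C, then luciferase luminescence.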
On the % scale 0 is the no-effect control and ±100 the full control effect.

| SMILES | activity change, negative = inhibition | Potency |
| --- | --- | --- |
| O=Cc1cccc(Br)c1 | -5.55% | – |
| C[N+](C)(CCOc1ccccc1)Cc1cccs1 | 4.24% [at 42.5 µM] | – |
| CN1CCC(=C2c3ccccc3CCc3cccnc32)CC1 | – | 13.3 µM (active) |
| CCCCc1ccc2c(n1)[C@@H](c1ccc(OC)cc1C[C@H](C)C(=O)O)[C@H](C(=O)O)[C@H]2c1ccc2c(c1)OCO2 | 0% | – |
| CC(=O)c1ccc2ccccc2c1 | 8.08% | – |
| CC(C)c1ccc2ncccc2c1 | 3.78% | – |
| c1ccc(Cc2ccccc2)cc1 | 1.46% | – |
| C=C(C)C(=O)OCC1CCCO1 (stereo unspecified) | 27.6% | – |
| CN(C)CCCN(C)CCCN(C)C | 5.39% | – |
| O=S(=O)(O)c1cc(O)c(O)c(S(=O)(=O)O)c1 | 0% | – |
| O=[N+]([O-])c1cncn1CCN1CCOCC1 | 21.4% [at 42.5 µM] | – |
| CCOC(=O)OC(C)OC1=C(C(=O)Nc2ccccn2)N(C)S(=O)(=O)c2ccccc21 (stereo unspecified) | 17.9% [at 42.5 µM] | – |
| CCC(C)(CCCC(C)C)OC(C)=O (stereo unspecified) | 0.035% | – |
| CC1(C)[C@@H]2CC[C@@]1(C)[C@H](O)C2 | 27.4% | – |
| CCN[C@H]1C[C@H](C)S(=O)(=O)c2sc(S(N)(=O)=O)cc21 | 9.99% [at 42.5 µM] | – |
| O=CN(CCO)CCO | 4.86% | – |

Target: Estrogen receptor beta (Homo sapiens) (UniProt Q92731)
Sequence (Q92731 whole entry, looked up): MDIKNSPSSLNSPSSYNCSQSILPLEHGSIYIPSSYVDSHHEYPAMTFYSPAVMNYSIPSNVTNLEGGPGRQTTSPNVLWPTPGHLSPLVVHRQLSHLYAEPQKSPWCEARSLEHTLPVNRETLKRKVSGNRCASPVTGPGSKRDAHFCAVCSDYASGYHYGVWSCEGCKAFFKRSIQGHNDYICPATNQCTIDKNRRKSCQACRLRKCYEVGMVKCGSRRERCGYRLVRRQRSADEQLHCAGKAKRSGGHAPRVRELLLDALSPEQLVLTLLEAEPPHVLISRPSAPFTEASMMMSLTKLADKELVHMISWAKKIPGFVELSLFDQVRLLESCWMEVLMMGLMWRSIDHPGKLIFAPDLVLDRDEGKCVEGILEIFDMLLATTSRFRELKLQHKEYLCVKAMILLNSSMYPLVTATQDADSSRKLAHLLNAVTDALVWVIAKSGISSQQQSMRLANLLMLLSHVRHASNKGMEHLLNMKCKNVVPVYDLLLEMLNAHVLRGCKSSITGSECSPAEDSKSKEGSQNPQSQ
Assay: qHTS assay to identify small molecule agonists of the estrogen receptor beta (ER-beta) signaling pathway (AID 1259377; active means well fitted activation curve with a large enough effect in the signal ratio in the repeat runs, not every such curve was filed as active; the % refers to the signal ratio)
Details: ER-beta-UAS-bla HEK293T, beta-lactamase FRET ratio, 16 h; series mostly up to 92.4 µM; activation: at the top concentration
Outline: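 A UAS-controlled beta-lactamase reporter in ER-beta-UAS-bla HEK293T cells reports receptor activation. Compounds act for 16 hr at 37C in 2% charcoal-stripped serum, and a FRET substrate is read by fluorescence after 2 hours.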

| SMILES | activation |
| --- | --- |
| CC1(C)OC[C@@H](COC(=O)CCc2ccc(OC[C@@H](O)CNCCNC(=O)N3CCOCC3)cc2)O1 | 5.21% [at 42.5 µM] |
| CCC(C(=O)NC(=O)NC(C)=O)c1ccccc1 (stereo unspecified) | 0.258% [at 42.5 µM] |
| CC(C)(N)C#N | 2.33% |
| CN1C(C)(C)CC(O)CC1(C)C | 5.79% |
| O=C(c1ccccc1)C1(O)CCCCC1 | 4.51% |
| [O-][n+]1cccc(CO)c1 | 1.15% [at 42.5 µM] |
| CCNC(=O)[C@@H]1CCCN1C(=O)[C@H](CCCN=C(N)N)NC(=O)[C@H](CC(C)C)NC(=O)CNC(=O)[C@H](Cc1ccc(O)cc1)NC(=O)[C@H](CO)NC(=O)[C@H](Cc1c[nH]c2ccccc12)NC(=O)[C@H](Cc1cnc[nH]1)NC(=O)[C@@H]1CCC(=O)N1 ([pGlu]HWSYGLRP-NHEt) | -2.88% [at 42.5 µM] |
| CC(C)CC(C)(N)C#N (stereo unspecified) | -1.21% |
| O=C(O)CCSCCC(=O)O | 0.584% |
| CC(COc1ccccc1)NN (stereo unspecified) | 1.12% [at 42.5 µM] |
| C=CC(=O)OCCCl | -0.0541% |
| NS(=O)(=O)Cc1noc2ccccc12 | -0.0481% [at 42.5 µM] |
| CCNS(=O)(=O)c1ccc(C)cc1 | -0.447% |
| CC(=O)NC(=O)c1ccccc1O | 2.24% [at 42.5 µM] |
| OCCCCCO | 9.47% |
| O=C(CO)[C@@H](O)[C@H](O)[C@H](O)CO | 2.98% |
| C=CC(C)(CCC=C(C)C)OC(=O)CC (stereo unspecified) | 2% |
| CN(C)[C@@H]1C(=O)C(C(=O)NCN2CCCC2)=C(O)[C@@]2(O)C(=O)C3=C(O)c4c(O)cccc4[C@@](C)(O)C3C[C@@H]12 (stereo partly specified) | -0.451% [at 42.5 µM] |
| Clc1cc(Cl)cc(Cl)c1 | -2.13% |
| O=C1CCCCCCCCCCCCCCO1 | 6.79% |
| CCCO[Si](OCCC)(OCCC)OCCC | -1.59% |
| C=COCC1CCC(COC=C)CC1 (stereo unspecified) | 8.81% |
| O=Cc1cccc(Br)c1 | -0.172% |
| C[N+](C)(CCOc1ccccc1)Cc1cccs1 | -0.294% [at 42.5 µM] |
| CN1CCC(=C2c3ccccc3CCc3cccnc32)CC1 | -0.294% [at 42.5 µM] |
| CCCCc1ccc2c(n1)[C@@H](c1ccc(OC)cc1C[C@H](C)C(=O)O)[C@H](C(=O)O)[C@H]2c1ccc2c(c1)OCO2 | 1.58% |
| CC(=O)c1ccc2ccccc2c1 | 1.43% |
| CC(C)c1ccc2ncccc2c1 | 4.92% |
| c1ccc(Cc2ccccc2)cc1 | 9.2% |
| C=C(C)C(=O)OCC1CCCO1 (stereo unspecified) | -0.0147% |
